Assays:
Experiment in all cases: DAPPL (digital affinity profiling via proximity ligation, sequencing); 10 mM Tris-HCl pH 7.5, 50 mM NaCl, 1 mM DTT, 4% glycerol, room temperature, 30 min; GST-TFs on glutathione beads, 16-mer random dsDNA library, 0.1% formaldehyde crosslink after washing; high values mean tight binding
FLI1 = target: T1, FLI1 (Homo sapiens, UniProt Q01543 1-452); settings: protein: recombinant; tags: N-terminal GST; dsDNA, one strand shown
T1 sequence: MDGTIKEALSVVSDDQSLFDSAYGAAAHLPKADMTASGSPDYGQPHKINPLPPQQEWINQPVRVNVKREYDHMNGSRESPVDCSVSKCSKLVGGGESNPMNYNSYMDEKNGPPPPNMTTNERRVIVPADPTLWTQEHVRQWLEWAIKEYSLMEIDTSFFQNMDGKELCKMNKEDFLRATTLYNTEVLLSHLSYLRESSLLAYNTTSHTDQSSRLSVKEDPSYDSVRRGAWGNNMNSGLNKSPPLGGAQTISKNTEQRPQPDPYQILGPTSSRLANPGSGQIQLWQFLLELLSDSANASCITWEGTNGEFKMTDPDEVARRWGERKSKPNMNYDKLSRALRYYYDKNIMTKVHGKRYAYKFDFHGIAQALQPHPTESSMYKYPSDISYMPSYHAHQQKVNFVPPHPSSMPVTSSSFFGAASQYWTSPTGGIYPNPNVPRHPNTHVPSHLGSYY
How it was run: (§1)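 Pools were built from human transcription factors expressed in yeast as GST fusions, captured on glutathione beads and DNA-barcoded, along with a tag-only sample. Incubation with 200 nmole of a 16-mer random double-stranded DNA library lasted 30 min at room temperature in Tris/NaCl/DTT/glycerol buffer, and was followed by washing, 0.1% formaldehyde crosslinking, proximity ligation, PCR amplification and Illumina NextSeq500 sequencing. Binding signal is the quotient of each hexamer's read frequency for a factor and its frequency for the tag-only sample.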

ELK1 = target: T2, ELK1 (Homo sapiens, UniProt P19419 1-428); settings: protein: recombinant; tags: N-terminal GST; dsDNA, one strand shown
T2 sequence: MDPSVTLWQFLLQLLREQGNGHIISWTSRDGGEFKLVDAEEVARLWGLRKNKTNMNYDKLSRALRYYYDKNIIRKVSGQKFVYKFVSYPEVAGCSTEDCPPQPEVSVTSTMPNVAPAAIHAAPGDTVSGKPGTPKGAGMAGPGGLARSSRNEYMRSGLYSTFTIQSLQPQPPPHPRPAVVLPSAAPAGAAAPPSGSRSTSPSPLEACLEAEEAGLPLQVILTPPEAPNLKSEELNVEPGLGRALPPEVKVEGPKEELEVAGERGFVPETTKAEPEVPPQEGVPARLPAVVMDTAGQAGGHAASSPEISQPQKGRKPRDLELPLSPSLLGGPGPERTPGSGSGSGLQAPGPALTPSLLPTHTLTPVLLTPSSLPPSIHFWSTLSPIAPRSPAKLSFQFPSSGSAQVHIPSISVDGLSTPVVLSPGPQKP
How it was run: as §1

GABPA = target: T3, GABPA (Homo sapiens, UniProt Q06546 1-454); settings: protein: recombinant; tags: N-terminal GST; dsDNA, one strand shown
T3 sequence: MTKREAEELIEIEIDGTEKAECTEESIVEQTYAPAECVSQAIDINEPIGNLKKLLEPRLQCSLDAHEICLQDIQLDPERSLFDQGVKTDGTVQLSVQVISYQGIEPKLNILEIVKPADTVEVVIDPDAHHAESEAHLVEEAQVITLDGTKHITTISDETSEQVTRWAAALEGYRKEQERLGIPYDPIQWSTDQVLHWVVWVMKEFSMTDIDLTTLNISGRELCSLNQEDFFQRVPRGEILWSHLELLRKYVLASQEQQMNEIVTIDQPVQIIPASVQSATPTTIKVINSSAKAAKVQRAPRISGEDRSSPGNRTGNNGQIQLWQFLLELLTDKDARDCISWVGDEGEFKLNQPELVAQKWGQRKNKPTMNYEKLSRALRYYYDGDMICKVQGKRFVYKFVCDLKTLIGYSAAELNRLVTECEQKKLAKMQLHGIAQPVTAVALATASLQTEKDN
How it was run: as §1

ERG = target: T4, ERG (Homo sapiens, UniProt P11308 1-479); settings: protein: recombinant; tags: N-terminal GST; dsDNA, one strand shown
T4 sequence: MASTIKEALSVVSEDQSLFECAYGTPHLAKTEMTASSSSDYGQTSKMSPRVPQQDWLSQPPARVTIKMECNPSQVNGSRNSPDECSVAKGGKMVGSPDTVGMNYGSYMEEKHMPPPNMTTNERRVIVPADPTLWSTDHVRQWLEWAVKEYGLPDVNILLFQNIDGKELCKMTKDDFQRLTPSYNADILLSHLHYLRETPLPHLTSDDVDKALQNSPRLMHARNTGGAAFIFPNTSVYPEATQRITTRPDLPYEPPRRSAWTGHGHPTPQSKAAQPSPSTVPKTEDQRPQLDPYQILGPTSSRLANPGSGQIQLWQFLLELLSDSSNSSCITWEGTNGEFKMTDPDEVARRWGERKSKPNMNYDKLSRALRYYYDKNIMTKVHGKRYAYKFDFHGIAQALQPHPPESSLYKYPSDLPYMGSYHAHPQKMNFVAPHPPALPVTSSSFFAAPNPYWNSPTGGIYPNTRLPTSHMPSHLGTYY
How it was run: as §1

ELF1 = ELF1 (Homo sapiens, UniProt P32519 1-619); settings: protein: recombinant; tags: N-terminal GST; dsDNA, one strand shown
Sequence of ELF1 (P32519 whole entry): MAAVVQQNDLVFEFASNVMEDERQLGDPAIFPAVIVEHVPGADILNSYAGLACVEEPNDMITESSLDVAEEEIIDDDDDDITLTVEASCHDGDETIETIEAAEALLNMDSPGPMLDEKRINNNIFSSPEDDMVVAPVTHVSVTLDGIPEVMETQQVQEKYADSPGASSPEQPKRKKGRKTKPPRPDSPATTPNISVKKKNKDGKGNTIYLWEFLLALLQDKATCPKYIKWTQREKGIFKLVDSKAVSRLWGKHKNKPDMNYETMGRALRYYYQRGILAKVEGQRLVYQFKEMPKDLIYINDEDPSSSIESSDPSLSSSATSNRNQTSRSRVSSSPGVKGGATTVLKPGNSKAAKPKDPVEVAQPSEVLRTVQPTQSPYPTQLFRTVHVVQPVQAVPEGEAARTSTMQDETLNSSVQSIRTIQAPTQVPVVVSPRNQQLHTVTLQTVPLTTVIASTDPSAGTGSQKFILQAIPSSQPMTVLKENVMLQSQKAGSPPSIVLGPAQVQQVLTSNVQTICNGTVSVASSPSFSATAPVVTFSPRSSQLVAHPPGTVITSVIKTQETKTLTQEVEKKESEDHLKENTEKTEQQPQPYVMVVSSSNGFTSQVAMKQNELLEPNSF
How it was run: as §1

EHF = target: T5, EHF (Homo sapiens, UniProt Q9NZC4 1-300); settings: protein: recombinant; tags: N-terminal GST; dsDNA, one strand shown
T5 sequence: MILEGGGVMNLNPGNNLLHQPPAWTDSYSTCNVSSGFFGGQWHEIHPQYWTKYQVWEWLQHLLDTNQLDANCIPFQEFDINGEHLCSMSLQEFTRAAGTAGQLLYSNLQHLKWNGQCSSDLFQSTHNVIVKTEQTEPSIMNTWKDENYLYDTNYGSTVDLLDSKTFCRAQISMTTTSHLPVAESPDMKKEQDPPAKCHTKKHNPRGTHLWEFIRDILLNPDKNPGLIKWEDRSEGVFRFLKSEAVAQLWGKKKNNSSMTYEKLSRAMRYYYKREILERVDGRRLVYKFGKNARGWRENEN
How it was run: as §1

SPI1 = SPI1 (Homo sapiens, UniProt P17947 1-270); settings: protein: recombinant; tags: N-terminal GST; dsDNA, one strand shown
How it was run: as §1

SPIB = SPIB (Homo sapiens, UniProt Q01892 1-262); settings: protein: recombinant; tags: N-terminal GST; dsDNA, one strand shown
Sequence of SPIB (Q01892 whole entry): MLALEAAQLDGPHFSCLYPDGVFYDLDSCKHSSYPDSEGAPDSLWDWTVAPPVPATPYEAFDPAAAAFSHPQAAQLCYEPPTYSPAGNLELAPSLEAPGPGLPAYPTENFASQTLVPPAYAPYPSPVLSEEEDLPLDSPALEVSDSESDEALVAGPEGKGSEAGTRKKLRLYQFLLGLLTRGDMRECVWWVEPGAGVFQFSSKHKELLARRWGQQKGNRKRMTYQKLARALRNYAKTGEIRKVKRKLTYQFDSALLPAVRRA
How it was run: as §1

ELK3 = target: T6, ELK3 (Homo sapiens, UniProt P41970 1-407); settings: protein: recombinant; tags: N-terminal GST; dsDNA, one strand shown
T6 sequence: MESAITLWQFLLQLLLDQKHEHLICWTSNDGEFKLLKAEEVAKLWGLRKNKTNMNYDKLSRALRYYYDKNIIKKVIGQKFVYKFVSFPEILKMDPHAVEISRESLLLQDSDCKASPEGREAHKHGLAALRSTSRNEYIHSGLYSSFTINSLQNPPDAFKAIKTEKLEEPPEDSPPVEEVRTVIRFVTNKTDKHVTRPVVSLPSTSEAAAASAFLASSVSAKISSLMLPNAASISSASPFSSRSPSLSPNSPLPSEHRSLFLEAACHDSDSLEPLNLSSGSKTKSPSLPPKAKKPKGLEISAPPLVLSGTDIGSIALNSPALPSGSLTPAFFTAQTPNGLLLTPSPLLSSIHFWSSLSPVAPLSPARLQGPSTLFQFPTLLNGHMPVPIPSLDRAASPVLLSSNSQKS
How it was run: as §1

FEV = target: T7, FEV (Homo sapiens, UniProt Q99581 1-238); settings: protein: recombinant; tags: N-terminal GST; dsDNA, one strand shown
T7 sequence: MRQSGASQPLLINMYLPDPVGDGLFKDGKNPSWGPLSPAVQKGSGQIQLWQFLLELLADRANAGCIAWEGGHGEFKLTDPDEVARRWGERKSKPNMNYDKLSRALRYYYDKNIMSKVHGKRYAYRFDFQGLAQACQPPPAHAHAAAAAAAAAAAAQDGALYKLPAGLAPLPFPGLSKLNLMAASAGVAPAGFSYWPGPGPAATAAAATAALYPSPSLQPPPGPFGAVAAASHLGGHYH
How it was run: as §1

ETV5 = ETV5 (Homo sapiens, UniProt P41161 1-510); settings: protein: recombinant; tags: N-terminal GST; dsDNA, one strand shown
Sequence of ETV5 (P41161 whole entry): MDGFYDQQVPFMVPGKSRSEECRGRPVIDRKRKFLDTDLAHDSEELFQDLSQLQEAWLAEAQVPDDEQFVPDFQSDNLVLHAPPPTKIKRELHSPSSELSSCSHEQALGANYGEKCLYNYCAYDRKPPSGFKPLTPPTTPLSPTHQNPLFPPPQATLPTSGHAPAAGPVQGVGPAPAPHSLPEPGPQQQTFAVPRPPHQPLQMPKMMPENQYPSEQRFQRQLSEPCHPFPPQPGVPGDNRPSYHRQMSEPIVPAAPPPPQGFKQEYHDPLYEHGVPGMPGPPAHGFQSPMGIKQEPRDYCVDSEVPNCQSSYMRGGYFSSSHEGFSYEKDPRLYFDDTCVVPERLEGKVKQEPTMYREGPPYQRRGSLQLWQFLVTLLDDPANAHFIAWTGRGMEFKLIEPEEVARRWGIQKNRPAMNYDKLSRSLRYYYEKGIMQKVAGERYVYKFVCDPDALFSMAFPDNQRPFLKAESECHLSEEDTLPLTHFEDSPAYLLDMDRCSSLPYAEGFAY
How it was run: as §1

HSF1 = HSF1 (Homo sapiens, UniProt Q00613 1-529); settings: protein: recombinant; tags: N-terminal GST; chain copies: 3; dsDNA, one strand shown
Sequence of HSF1 (Q00613 whole entry): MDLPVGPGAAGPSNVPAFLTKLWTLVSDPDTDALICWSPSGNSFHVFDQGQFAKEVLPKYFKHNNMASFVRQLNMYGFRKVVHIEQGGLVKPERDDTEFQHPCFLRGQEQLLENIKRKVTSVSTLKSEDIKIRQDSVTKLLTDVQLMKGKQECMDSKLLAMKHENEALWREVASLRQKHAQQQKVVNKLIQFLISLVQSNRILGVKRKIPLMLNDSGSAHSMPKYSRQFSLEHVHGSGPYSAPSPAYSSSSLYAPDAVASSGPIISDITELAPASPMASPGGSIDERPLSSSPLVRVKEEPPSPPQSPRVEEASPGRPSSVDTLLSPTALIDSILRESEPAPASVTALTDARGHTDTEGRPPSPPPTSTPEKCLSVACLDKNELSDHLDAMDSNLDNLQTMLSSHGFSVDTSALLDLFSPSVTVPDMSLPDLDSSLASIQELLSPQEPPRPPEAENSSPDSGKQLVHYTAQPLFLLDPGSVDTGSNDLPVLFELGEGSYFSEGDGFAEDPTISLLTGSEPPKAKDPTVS
How it was run: as §1

SPIC = target: T8, SPIC (Homo sapiens, UniProt Q8N5J4 1-248); settings: protein: recombinant; tags: N-terminal GST; dsDNA, one strand shown
T8 sequence: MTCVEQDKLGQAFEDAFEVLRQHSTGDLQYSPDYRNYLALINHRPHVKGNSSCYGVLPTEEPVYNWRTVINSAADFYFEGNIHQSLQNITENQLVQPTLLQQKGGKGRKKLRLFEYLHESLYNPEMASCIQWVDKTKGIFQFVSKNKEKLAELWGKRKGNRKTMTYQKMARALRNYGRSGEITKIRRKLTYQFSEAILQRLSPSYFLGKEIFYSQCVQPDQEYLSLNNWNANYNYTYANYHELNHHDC
How it was run: as §1

ELF4 = ELF4 (Homo sapiens, UniProt Q99607 1-663); settings: protein: recombinant; tags: N-terminal GST; dsDNA, one strand shown
Sequence of ELF4 (Q99607 whole entry): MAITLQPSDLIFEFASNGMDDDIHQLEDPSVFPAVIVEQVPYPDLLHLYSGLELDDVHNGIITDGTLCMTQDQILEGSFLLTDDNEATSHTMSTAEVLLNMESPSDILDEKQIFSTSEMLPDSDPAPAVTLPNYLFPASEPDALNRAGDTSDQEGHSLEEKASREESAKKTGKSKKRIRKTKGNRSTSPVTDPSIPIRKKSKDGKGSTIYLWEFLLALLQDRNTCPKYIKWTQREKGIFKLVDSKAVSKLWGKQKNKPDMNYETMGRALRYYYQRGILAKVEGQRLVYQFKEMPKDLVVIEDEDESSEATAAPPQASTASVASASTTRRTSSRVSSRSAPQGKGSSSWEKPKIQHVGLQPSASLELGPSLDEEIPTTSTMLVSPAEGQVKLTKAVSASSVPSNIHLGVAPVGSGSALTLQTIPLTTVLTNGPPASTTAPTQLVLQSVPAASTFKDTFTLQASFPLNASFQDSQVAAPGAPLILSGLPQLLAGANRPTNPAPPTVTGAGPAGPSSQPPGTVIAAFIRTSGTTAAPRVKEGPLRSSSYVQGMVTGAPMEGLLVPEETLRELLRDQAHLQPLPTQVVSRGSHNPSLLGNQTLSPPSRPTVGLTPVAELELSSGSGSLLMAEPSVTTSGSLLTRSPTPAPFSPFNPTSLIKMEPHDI
How it was run: as §1

ELK4 = target: T9, ELK4 (Homo sapiens, UniProt P28324-2 1-405); settings: protein: recombinant; tags: N-terminal GST; dsDNA, one strand shown
T9 sequence: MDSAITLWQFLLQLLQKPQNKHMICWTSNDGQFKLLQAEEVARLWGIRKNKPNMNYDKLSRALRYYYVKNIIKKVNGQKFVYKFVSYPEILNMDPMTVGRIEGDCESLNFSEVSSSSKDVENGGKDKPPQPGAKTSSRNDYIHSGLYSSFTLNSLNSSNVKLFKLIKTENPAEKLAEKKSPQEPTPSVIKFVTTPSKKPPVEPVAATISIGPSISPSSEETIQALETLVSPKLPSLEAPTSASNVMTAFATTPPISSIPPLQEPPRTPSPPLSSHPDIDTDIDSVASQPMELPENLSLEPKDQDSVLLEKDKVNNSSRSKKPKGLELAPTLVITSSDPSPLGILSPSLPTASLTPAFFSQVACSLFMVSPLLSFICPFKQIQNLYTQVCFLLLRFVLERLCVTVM
How it was run: as §1

ETV2 = target: T10, ETV2 (Homo sapiens, UniProt O00321 1-342); settings: protein: recombinant; tags: N-terminal GST; dsDNA, one strand shown
T10 sequence: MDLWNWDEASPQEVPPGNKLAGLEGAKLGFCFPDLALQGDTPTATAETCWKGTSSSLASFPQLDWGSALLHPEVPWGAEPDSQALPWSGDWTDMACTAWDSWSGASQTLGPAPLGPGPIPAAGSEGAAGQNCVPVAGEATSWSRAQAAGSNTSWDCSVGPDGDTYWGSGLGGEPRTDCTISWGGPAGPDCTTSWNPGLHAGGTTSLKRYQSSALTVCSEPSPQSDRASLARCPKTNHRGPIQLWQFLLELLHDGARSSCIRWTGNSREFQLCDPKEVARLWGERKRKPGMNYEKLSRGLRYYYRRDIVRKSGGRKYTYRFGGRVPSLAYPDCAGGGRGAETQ
How it was run: as §1

ELF3 = target: T11, ELF3 (Homo sapiens, UniProt P78545 1-371); settings: protein: recombinant; tags: N-terminal GST; dsDNA, one strand shown
T11 sequence: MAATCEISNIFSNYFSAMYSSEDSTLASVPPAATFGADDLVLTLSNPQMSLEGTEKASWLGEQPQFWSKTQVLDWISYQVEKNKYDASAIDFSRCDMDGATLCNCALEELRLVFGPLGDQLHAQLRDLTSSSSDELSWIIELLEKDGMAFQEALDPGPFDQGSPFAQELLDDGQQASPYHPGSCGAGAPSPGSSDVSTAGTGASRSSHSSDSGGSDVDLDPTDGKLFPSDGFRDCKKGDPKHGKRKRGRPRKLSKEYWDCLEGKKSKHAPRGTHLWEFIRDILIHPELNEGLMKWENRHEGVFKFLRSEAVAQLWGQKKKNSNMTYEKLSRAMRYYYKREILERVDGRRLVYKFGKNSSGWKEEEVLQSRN
How it was run: as §1

CRX = CRX (Homo sapiens, UniProt O43186 1-299); settings: protein: recombinant; tags: N-terminal GST; dsDNA, one strand shown
Sequence of CRX (O43186 whole entry): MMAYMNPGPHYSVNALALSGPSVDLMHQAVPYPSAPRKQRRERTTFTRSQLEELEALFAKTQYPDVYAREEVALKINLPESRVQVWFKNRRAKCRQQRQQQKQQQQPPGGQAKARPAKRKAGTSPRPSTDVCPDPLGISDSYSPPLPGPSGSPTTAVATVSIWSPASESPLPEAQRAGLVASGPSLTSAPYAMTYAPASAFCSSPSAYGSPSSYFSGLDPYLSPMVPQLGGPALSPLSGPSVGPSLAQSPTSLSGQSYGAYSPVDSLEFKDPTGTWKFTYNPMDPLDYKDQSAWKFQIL
How it was run: as §1

ETV1 = ETV1 (Homo sapiens, UniProt P50549 1-477); settings: protein: recombinant; tags: N-terminal GST; dsDNA, one strand shown
Sequence of ETV1 (P50549 whole entry): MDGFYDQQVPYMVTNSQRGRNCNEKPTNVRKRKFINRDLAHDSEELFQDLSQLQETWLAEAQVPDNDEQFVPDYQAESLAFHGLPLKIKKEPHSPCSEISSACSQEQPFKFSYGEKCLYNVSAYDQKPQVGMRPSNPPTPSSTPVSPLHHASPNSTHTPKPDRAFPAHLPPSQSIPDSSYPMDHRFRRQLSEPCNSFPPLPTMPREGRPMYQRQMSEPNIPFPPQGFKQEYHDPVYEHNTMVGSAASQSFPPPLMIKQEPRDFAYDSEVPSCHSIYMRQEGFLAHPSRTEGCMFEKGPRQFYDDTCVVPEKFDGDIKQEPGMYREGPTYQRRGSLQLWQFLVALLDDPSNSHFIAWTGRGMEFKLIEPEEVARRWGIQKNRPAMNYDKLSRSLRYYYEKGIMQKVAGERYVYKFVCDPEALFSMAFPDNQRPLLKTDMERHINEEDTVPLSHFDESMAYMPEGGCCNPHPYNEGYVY
How it was run: as §1

## ATGATC
FLI1
  binding signal: 1.2 fold enrichment (6-mer frequency, TF over GST control)
ELK1
  binding signal: 1.17 fold enrichment (6-mer frequency, TF over GST control)
GABPA
  binding signal: 1.3 fold enrichment (6-mer frequency, TF over GST control)
ERG
  binding signal: 1.1 fold enrichment (6-mer frequency, TF over GST control)
ELF1
  binding signal: 1.22 fold enrichment (6-mer frequency, TF over GST control)
EHF
  binding signal: 1.28 fold enrichment (6-mer frequency, TF over GST control)
SPI1
  binding signal: 1.15 fold enrichment (6-mer frequency, TF over GST control)
SPIB
  binding signal: 1.18 fold enrichment (6-mer frequency, TF over GST control)
ELK3
  binding signal: 1.31 fold enrichment (6-mer frequency, TF over GST control)
FEV
  binding signal: 1.14 fold enrichment (6-mer frequency, TF over GST control)
ETV5
  binding signal: 1.24 fold enrichment (6-mer frequency, TF over GST control)
HSF1
  binding signal: 1.59 fold enrichment (6-mer frequency, TF over GST control)
SPIC
  binding signal: 1.38 fold enrichment (6-mer frequency, TF over GST control)
ELF4
  binding signal: 1.21 fold enrichment (6-mer frequency, TF over GST control)
ELK4
  binding signal: 1.16 fold enrichment (6-mer frequency, TF over GST control)
ETV2
  binding signal: 1.15 fold enrichment (6-mer frequency, TF over GST control)
ELF3
  binding signal: 1.19 fold enrichment (6-mer frequency, TF over GST control)
CRX
  binding signal: 1.74 fold enrichment (6-mer frequency, TF over GST control)
ETV1
  binding signal: 1.1 fold enrichment (6-mer frequency, TF over GST control)

— paper PMC7862700, “An all-to-all approach to the identification of sequence-specific readers for epigenetic DNA modifications on cytosine”
